# In PubChem BioAssay (NCATS):
# A number with no mark means an inactive call. Inconclusive results are not listed. A call without a number means that no potency is given here. Active and inactive are the calls of the source. Calls follow the shape of the dose curve; as a rule, active = well fitted curve in the direction sought with a large enough effect; inconclusive = small, poorly fitted or top-dose-only effect, or another doubt; inactive = no such curve, though single readings can be large; an effect the other way counts as inactive or inconclusive.
# How the values were obtained:
# [1] = Primary qHTS for inhibitors of nuclear receptor binding SET domain protein 2 (NSD2) in an isogenic RCH-ACV NSD2 p.E1099K mutant (9B) (AID 1645876); also: nearly all actives have a fitted effect of over 70% in size; also: potency is read from the fitted curve at half-maximal effect
# [2] = Primary qHTS for inhibitors of nuclear receptor binding SET domain protein 2 (NSD2) in an RCH-ACV wild type WT cells (2C) (AID 1645877); also: nearly all actives have a fitted effect of over 70% in size; also: potency is read from the fitted curve at half-maximal effect
# [3] = biological target: Glutathione peroxidase 1 (Homo sapiens) (UniProt P07203); experiment: Primary qHTS Assay for Inhibitors of Recombinant Selenoprotein Glutathione Peroxidase 1 (GPX1) (AID 1845191); also: nearly all actives have a fitted effect of over 65% in size
# Summary of the method: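 GPX1 10 nM, GR 100 nM, GSH 1 mM, NADPH 0.5 mM, CHP 0.5 mM (final). 30-min cpd preincubation, RT. Ex340/Em450 read t=0, t=15 min.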
# [4] = biological target: Phospholipid hydroperoxide glutathione peroxidase GPX4 (Homo sapiens) (UniProt P36969); experiment: Primary qHTS Assay for Inhibitors of Recombinant Selenoprotein Glutathione Peroxidase 4 (GPX4) (AID 1845192); also: nearly all actives have a fitted effect of over 65% in size
# Summary of the method: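 qHTS, GR-coupled: GPX4 200 nM + cpd 30 min RT → GSH 1 mM, NADPH 0.5 mM, GR 100 nM → CHP 0.5 mM start; fluor 340/450 at t0 and t15 min; no-enzyme wells as control.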
# [5] = biological target: Luciferin 4-monooxygenase (Photinus pyralis) (UniProt P08659); experiment: Primary firefly luciferase (FLuc) qHTS assay for identification of artifact compounds. (AID 1845220); conditions: outcome: dose series up to 54.1 µM unless noted; also: nearly all actives have a fitted effect of over 60% in size
# Summary of the method: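 Reaction readout was CCD-imaged luminescence, taken 5 min after adding 10 nM purified firefly enzyme to compound-treated wells holding 10 uM luciferin and ATP in pH 7.6 buffer.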
# [6] = Primary fluorescence-based thiol-reactive (MSTI) qHTS assay for identification of artifact compounds. (AID 1845221);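 also: thiol-reactive compounds lower the probe fluorescence signal; nearly all actives have a fitted effect of over 65% in size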
# Summary of the method: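 In PBS pH 7.4 with 2% DMSO, each compound met 4 uM MSTI for one hour at ambient temperature, shielded from light, before fluorescence detection.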
# [7] = tested on: Nanoluciferase (engineered Oplophorus gracilirostris luciferase); experiment: Primary Nanoluciferase (NLuc) qHTS assay for identification of artifact compounds. (AID 1845222);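 also: NLuc secreted into diluted conditioned medium of S16 cells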
# Summary of the method: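 Concentration-response data were obtained by luminescence after 5 min with Nano-Glo substrate at 1:100. The enzyme was diluted S16 NLuc-expressing cell medium, preincubated with compound for 15 min at RT. Curves were fitted with a 4-parameter Hill model.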
# CRL-7250 = normal cell line; experiment: Cytotoxic Profiling of Annotated Libraries Using Quantitative High-Throughput Screening (AID 1296008); conditions: Five cell lines viability, CellTiter-Glo ATP luminescence, 48-72 h; max response: active compounds read low; also: nearly all actives have a fitted effect of over 60% in size; also: potency is read from the fitted curve at half-maximal effect
# Summary of the method: (§1)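 Compounds were pin-transferred onto cells and incubated 48 or 72 hr at 37 degree Celsius, 95% humidity. CellTiter-Glo was added, plates sat 10 min at room temperature, then ATP-coupled luminescence was imaged as the viability read-out.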
# HEK293 = experiment: as above; conditions: Five cell lines viability, CellTiter-Glo ATP luminescence, 48-72 h; max response: active compounds read low
# Summary of the method: as §1
# HaCat = experiment: as above; conditions: Five cell lines viability, CellTiter-Glo ATP luminescence, 48-72 h; max response: active compounds read low
# Summary of the method: as §1
# KB-3-1 = experiment: as above; conditions: Five cell lines viability, CellTiter-Glo ATP luminescence, 48-72 h; max response: active compounds read low
# Summary of the method: as §1
# NIH3T3 = experiment: as above; conditions: Five cell lines viability, CellTiter-Glo ATP luminescence, 48-72 h; max response: active compounds read low
# Summary of the method: as §1
# C33A = experiment: Primary qHTS to identify gynecologic anti-cancer compounds using libraries of approved drugs and bioactive compounds (AID 1345084); conditions: Gynecologic cancer cell panel viability, ATPlite luminescence, 48 h; series mostly up to 57.5 µM; also: nearly all actives have a fitted effect of over 55% in size; also: potency is read from the fitted curve at half-maximal effect
# Summary of the method: (§2)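 Five-concentration response, 48 h; readout is ATP-driven luciferase luminescence.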
# CASKI = experiment: as above; conditions: Gynecologic cancer cell panel viability, ATPlite luminescence, 48 h; series mostly up to 57.5 µM
# Summary of the method: as §2
# Es-2 = experiment: as above; conditions: Gynecologic cancer cell panel viability, ATPlite luminescence, 48 h; series mostly up to 57.5 µM
# Summary of the method: as §2
# Hek293T = experiment: as above; conditions: Gynecologic cancer cell panel viability, ATPlite luminescence, 48 h, control line for the selectivity index; series mostly up to 57.5 µM
# Summary of the method: as §2
# OV90 = experiment: as above; conditions: Gynecologic cancer cell panel viability, ATPlite luminescence, 48 h; series mostly up to 57.5 µM
# Summary of the method: as §2
# PA-1 = experiment: as above; conditions: Gynecologic cancer cell panel viability, ATPlite luminescence, 48 h; series mostly up to 57.5 µM
# Summary of the method: as §2
# Tov-21-G = experiment: as above; conditions: Gynecologic cancer cell panel viability, ATPlite luminescence, 48 h; series mostly up to 57.5 µM
# Summary of the method: as §2
# Tov112D = experiment: as above; conditions: Gynecologic cancer cell panel viability, ATPlite luminescence, 48 h; series mostly up to 57.5 µM
# Summary of the method: as §2
# Sequence of Glutathione peroxidase 1 (Homo sapiens) (P07203 whole entry, looked up): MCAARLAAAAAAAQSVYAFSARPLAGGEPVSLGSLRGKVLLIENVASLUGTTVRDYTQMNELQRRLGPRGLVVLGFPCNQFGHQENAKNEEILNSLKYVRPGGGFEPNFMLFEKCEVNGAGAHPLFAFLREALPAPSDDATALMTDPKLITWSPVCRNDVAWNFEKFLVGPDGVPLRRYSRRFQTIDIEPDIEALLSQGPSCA
# Sequence of Phospholipid hydroperoxide glutathione peroxidase GPX4 (Homo sapiens) (P36969 whole entry, looked up): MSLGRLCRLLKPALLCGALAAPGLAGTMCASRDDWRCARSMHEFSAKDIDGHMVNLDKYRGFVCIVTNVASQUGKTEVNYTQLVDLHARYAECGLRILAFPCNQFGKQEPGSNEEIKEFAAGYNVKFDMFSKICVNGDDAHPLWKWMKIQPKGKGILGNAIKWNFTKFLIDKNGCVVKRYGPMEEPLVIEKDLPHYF
structure (smiles),measurement,setting,value
COC(=O)C1=COC(C)C2CN3CCC4(C(=O)Nc5ccccc54)C3CC12 (centres undefined),Potency,[1],inactive
same,Potency,[2],inactive
same,Potency,[3],inactive
same,Potency,[4],inactive
same,outcome,[5],inactive
same,Potency,[6],inactive
same,Potency,[7],inactive
same,max response,CRL-7250,-2.61%
same,max response,HEK293,-24%
same,max response,HaCat,2.66%
same,max response,KB-3-1,-8.2%
same,max response,NIH3T3,-11.4%
same,Potency,C33A,inactive
same,Potency,CASKI,inactive
same,Potency,Es-2,inactive
same,Potency,Hek293T,inactive
same,Potency,OV90,inactive
same,Potency,PA-1,inactive
same,Potency,Tov-21-G,inactive
same,Potency,Tov112D,inactive
CO[C@H]1[C@H](O)[C@H](O[C@H]2CC[C@]3(C=O)C4CC[C@]5(C)[C@H](C6=CC(=O)OC6)CC[C@]5(O)C4CC[C@@H]3C2)O[C@@H](C)[C@@H]1O (some centres undefined),Potency,[1],15.9 nM (active)
same,Potency,[2],44.7 nM (active)
same,Potency,[3],inactive
same,Potency,[4],inactive
same,Potency,[6],inactive
same,Potency,CRL-7250,28.2 nM (active)
same,Potency,HEK293,50.2 nM (active)
same,Potency,HaCat,126 nM (active)
same,Potency,KB-3-1,39.9 nM (active)
same,max response,NIH3T3,-5%
same,Potency,C33A,89.1 nM (active)
same,Potency,CASKI,224 nM (active)
same,Potency,Es-2,100 nM (active)
same,Potency,Hek293T,126 nM (active)
same,Potency,OV90,282 nM (active)
same,Potency,Tov-21-G,31.6 nM (active)
CC1=CC(=O)[C@@H](O)[C@]2(C)C3[C@@H](O)[C@@H]4OC(=O)[C@@H]([C@H]4C)[C@]3(C)C(=O)C[C@@H]12 (some centres undefined),Potency,[1],2260 nM (active)
same,Potency,[2],2260 nM (active)
same,Potency,[3],inactive
same,Potency,[4],inactive
same,outcome,[5],inactive
same,Potency,[6],inactive
same,Potency,[7],inactive
same,Potency,CRL-7250,3210 nM (active)
same,Potency,HEK293,2860 nM (active)
same,Potency,HaCat,11400 nM (active)
same,Potency,KB-3-1,4530 nM (active)
same,Potency,NIH3T3,3600 nM (active)
same,Potency,Es-2,8910 nM (active)
same,Potency,PA-1,2820 nM (active)
NC(=O)c1ncn2c1CN=C(c1ccccc1Br)c1cc(F)ccc1-2,Potency,[1],inactive
same,Potency,[2],inactive
same,Potency,[3],inactive
same,Potency,[4],inactive
same,outcome,[5],inactive
same,Potency,[6],inactive
same,max response,CRL-7250,-2.22%
same,max response,HEK293,0.36%
same,max response,HaCat,-12.6%
same,max response,KB-3-1,5.47%
same,max response,NIH3T3,1.84%
same,Potency,C33A,inactive
same,Potency,CASKI,inactive
same,Potency,Es-2,inactive
same,Potency,Hek293T,inactive
same,Potency,OV90,inactive
same,Potency,PA-1,inactive
same,Potency,Tov-21-G,inactive
same,Potency,Tov112D,inactive
